Structures are written as SMILES. Several values for one entry are separate records, joined by “and”; a condition that tells them apart may be missing. Equal values may be shown once. Records with an inconclusive call do not appear. Entries that show only a call come without a potency. Activity calls are given as the source filed them. Calls come from the whole dose curve; as a rule, active = well fitted cell-killing curve with a large enough effect in the repeat runs; inconclusive = weak or mixed curves, or effect the other way; inactive = flat fitted curve, though single readings scatter.
Potency is the fitted concentration of half-maximal effect.

The nature of the assay: qHTS assay to identify small molecule antagonists of the androgen receptor (AR) signaling pathway using the MDA cell line in the presence of 0.5 nM R1881 - cell viability counter screen (AID 1259242). Note: nearly all actives have a fitted effect of over 45% in size. The following applies: MDA-kb2 viability, CellTiter-Fluor protease fluorescence, 16 h; series mostly up to 92.4 µM. The method, boiled down: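 Concentration-response screen of compounds for toxicity in MDA-kb2 reporter cells: 16 hr at 37C with 0.5 nM R1881, endpoint live-cell protease fluorescence measured in the reporter wells.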
A general note: In qHTS, concentration-response curves come from the screen itself.
With `O=C(N/N=C/c1ccccc1O)c1ccncc1`, the Potency entry was “inactive”.

Regarding `O=C(Nc1cccc([N+](=O)[O-])c1)c1cc2ccccc2cc1O`, the Potency was 6.86 µM (active).

Turning to `C/C(=C(/OCCOc1ccc(Cl)cc1)c1ccc(Cl)cc1Cl)n1ccnc1`, the Potency result is “inactive”.

On to `CN(C)c1ccc(C2(c3ccc(N(C)C)cc3)OC(=O)c3cc(N(C)C)ccc32)cc1`, for which the Potency entry was “inactive”.

Regarding `Cn1cc(C(=O)[C@@H]2CCc3nc[nH]c3C2)c2ccccc21`, the Potency result is “inactive”.

Turning to `NNc1nc(-c2ccc([N+](=O)[O-])cc2)cs1`, the Potency is 54.5 µM (active).

In the case of `CCC(N)(CO)CO`, the Potency entry was “inactive”.

Take `Cc1cccc(S(=O)(=O)O)c1C`: the Potency result is “inactive”.

For the molecule `CCCC1O[C@@H]2C[C@H]3[C@@H]4CCC5=CC(=O)C=C[C@]5(C)[C@H]4[C@@H](O)C[C@]3(C)[C@]2(C(=O)CO)O1` (stereo not given in full), the Potency entry is “inactive”.

Turning to `Nc1ccccc1O`, the Potency entry was “inactive”.

As to `C=CC(=O)OCC(CO)(COC(=O)C=C)COC(=O)C=C`, the Potency was 10.9 µM (active) and 27.3 µM (active).

In the case of `CN(C/C=C/C#CC(C)(C)C)Cc1cccc2ccccc12`, the Potency result was “inactive”.

Take `Clc1ccc2n[nH]nc2c1`: the Potency entry is “inactive”.

On to `CC(=O)OCC(C)OC(C)=O` (stereo not given), for which the Potency result was “inactive”.

Take `CCN(C(=O)N(CC)c1ccccc1)c1ccccc1`: the Potency result is “inactive”.

`C1CCCC1`: the Potency entry was “inactive”.

For `CSc1cnc(C)cn1`, the Potency entry was “inactive”.

As for `CCN1/C(=C/C=C/c2sc3ccccc3[n+]2CC)Sc2ccccc21`, the Potency is 0.82 µM (active).

In the case of `CSc1ccc(/C=C2/C(C)=C(CC(=O)O)c3cc(F)ccc32)cc1`, the Potency result is “inactive”.

`Cc1ccc(-n2nc(C(C)(C)C)cc2NC(=O)Nc2ccc(OCCN3CCOCC3)c3ccccc23)cc1`: the Potency entry was “inactive”.

In the case of `CCOC(=O)/C=C(C)/C=C/C=C(C)/C=C/c1c(C)cc(OC)c(C)c1C`, the Potency entry is “inactive”.

On to `Cc1onc(-c2c(Cl)cccc2Cl)c1C(=O)N[C@@H]1C(=O)N2[C@@H]1SC(C)(C)[C@@H]2C(=O)O`, for which the Potency entry is “inactive”.

For the molecule `CCN(Cc1cccnc1)C(=O)c1cccc(Cl)c1[C@]1(C)C(=O)N(Cc2ccc(OC)cc2OC)c2ccc(Cl)cc21`, the Potency result was “inactive”.

For `CC(C)(C)C(=O)OCOC(=O)[C@@H]1N2C(=O)[C@@H](NC(=O)[C@H](N)c3ccccc3)[C@H]2SC1(C)C`, the Potency entry was “inactive”.

For `CCOC(=O)O[C@H](C)OC(=O)c1ccc2c(c1)cc(C(=O)NC1CCN(C(C)C)CC1)n2Cc1cc(-c2ccc(Cl)s2)on1`, the Potency was 40.4 µM (active).

The values above are taken from PubChem BioAssay (Tox21).
